Here are results for 55 molecules from ChEMBL document CHEMBL3988442, “University of Dundee, Small-Polar-MMV Screening Library” (2021).

About 13,000 (27%) of roughly 48,000 compounds showed an effect of 50% or more. This is one part of the list.

This assay concerns Wolbachia pipientis. Description: Anti-Wolbachia Cell-Based Screen. The note with it: 5 µM. Format: functional. Also noted: scale not given: in the data most compounds retested in dose-response had high values.
In the case of `COCC1CN(Cc2c(C)noc2C)Cc2cn(C)nc21` (stereo not given), the “Percent Effect” value is 8.994%.

`Cc1c(F)cccc1NC(=O)N(C(C)CS(C)(=O)=O)C1CC1` (stereo not given): the “Percent Effect” value is -14.75%.

As for `CC(C)(O)CN1CC(C)(C)CN(C(=O)CCc2ccccc2)CC1=O`, the “Percent Effect” value worked out at 88.99%.

`O=C(c1cccnc1O)N1CCC2(CCCO2)CC1`: the “Percent Effect” value is recorded as -3.936%.

On to `CC(C)S(=O)(=O)C(C)C(=O)NCc1ccccc1COc1ccccc1` (stereo not given), for which the “Percent Effect” value was determined as 92.84%.

With `Cc1nnc(-c2cccc(C#N)c2)n1C1CCN(C(C)C)C1=O` (stereo not given), the “Percent Effect” value is 107.2%.

Take `Cc1ccccc1C1(CNC(=O)c2ccc(S(C)(=O)=O)cc2)CC1`: the “Percent Effect” value is given as 72.54%.

Regarding `CCC(O)CN1CCN(C(=O)c2cccn2Cc2ccccc2)CC1` (stereo not given), the “Percent Effect” value turned out to be -11.52%.

Consider `COc1ccc(-c2ccc(C3CNCCO3)nc2)cc1.Cl` (stereo not given), for which the “Percent Effect” value is 122.1%.

Take `Cc1cc(N2CCC(O)(C(=O)O)CC2)nc2ccccc12`: the “Percent Effect” value is given as -10.2%.

For the molecule `Cc1cccc(C)c1OCC(=O)Nc1cccn(C)c1=O`, the “Percent Effect” value is listed as -11.46%.

For the molecule `O=C(NCc1nnc2n1CCCCC2)N(CC1CCOC1)C1CC1` (stereo not given), the “Percent Effect” value is 99.15%.

In the case of `O=C(C1CC1)N1CCCCCC1C1CCN(c2ncccn2)CC1` (stereo not given), the “Percent Effect” value was -21.65%.

`CCc1nc2n(n1)CC(Nc1cc(C)nc3ncnn13)CC2` (stereo not given): the “Percent Effect” value is -9.549%.

For the molecule `Cc1cccc(N2CC[C@@H]3CN(Cc4csc(C)n4)CCO[C@@H]3C2)n1.O=C(O)C(F)(F)F.O=C(O)C(F)(F)F`, the “Percent Effect” value is -4.327%.

As for `c1ccc(CC2(CNCc3ncc[nH]3)CCC2)cc1`, the “Percent Effect” value is -10.87%.

Take `COc1cc2nc(C)n(CC(=O)NCCCN(C)C)c(=O)c2cc1OC`: the “Percent Effect” value was 20.74%.

For `Cc1cccc(N2CCC(N3CCCC4(CN(C)C(=O)O4)C3)CC2)c1C` (stereo not given), the “Percent Effect” value is 11.85%.

On to `O=C(c1ccsc1)N1CC[C@H]2C[C@@H](c3nnc(C4CC4)o3)O[C@@H]2C1`, for which the “Percent Effect” value is given as 4.587%.

As for `O=C1CCCN1Cc1ncn2c1CN(C(=O)Cc1ccccc1)CCC2`, the “Percent Effect” value came out at 99.41%.

On to `CCN1CCC(=O)N(C)Cc2cc(F)ccc21`, for which the “Percent Effect” value turned out to be 110.2%.

`COCC1CN(Cc2ccc(OC)cc2)Cc2nnn(CC3CC3)c21.O=C(O)C(F)(F)F` (stereo not given): the “Percent Effect” value is -5.304%.

As for `COc1ccc(F)c(-c2cc(NCCO)nc(N)n2)c1`, the “Percent Effect” value is listed as -1.904%.

Take `Cc1cccc(C(=O)N2CCCN(Cc3cnn(C)c3)CC2)n1`: the “Percent Effect” value is recorded as -11.33%.

Turning to `O=C(NCc1ccc(Cl)s1)c1ccc(N2CCOC2=O)cc1`, the “Percent Effect” value is reported as -4.831%.

`Cc1cc(NC(=O)CN(C)CC2CCCN2c2cccnn2)n(C)n1` (stereo not given): the “Percent Effect” value is listed as -5.162%.

Regarding `CCOCC1c2c(cnn2C)CCN1C(=O)c1cc(C)on1.O=C(O)C(F)(F)F` (stereo not given), the “Percent Effect” value turned out to be 118%.

As for `COc1ccc(N2CCN(C(=O)OC(C)(C)C)C(C(=O)O)C2)cc1` (stereo not given), the “Percent Effect” value was determined as 126.2%.

With `COc1ccc(F)cc1C(=O)N1C[C@H]2C[C@H](OC)C[C@H]2C1`, the “Percent Effect” value is reported as 117.3%.

`c1ccc(-c2nc(CN3CCCC3Cn3cccn3)no2)cc1` (stereo not given): the “Percent Effect” value is 97.29%.

Turning to `CCc1ocnc1C(=O)N1CCN(c2nncc3ccccc23)CC1`, the “Percent Effect” value is on record as -2.931%.

Consider `Cc1nc(-c2ccsc2)ccc1C(=O)N1CCn2c(C)nnc2C1`, for which the “Percent Effect” value is listed as -2.134%.

Consider `CCc1ccsc1C(=O)NC(Cc1ccccc1)C(N)=O` (stereo not given), for which the “Percent Effect” value worked out at 1.098%.

With `Cc1ccc2c(n1)N(C)CCN(C(=O)NC1CC1)C2.O=C(O)C(F)(F)F`, the “Percent Effect” value worked out at 4.586%.

Consider `O=C(NCc1cccc(F)c1)NC1CCCN(c2ncccn2)C1` (stereo not given), for which the “Percent Effect” value is listed as 12.98%.

With `CCc1cc(C(=O)N2CCCC2c2nc(C)c(CC)c(O)n2)on1` (stereo not given), the “Percent Effect” value is 110.9%.

Turning to `COCCN1C(=O)CCC12CCN(C(=O)CNC(C)=O)CC2`, the “Percent Effect” value is recorded as 102.7%.

Take `Fc1cccc(-c2nc(CN3CCn4c(nnc4C4CC4)C3)co2)c1`: the “Percent Effect” value is 2.763%.

For `O=C(c1ncccc1O)N1CCc2c(ncnc2N2CCOCC2)C1`, the “Percent Effect” value was -10.43%.

On to `Cc1cc(CN2CCCn3nc(CCC(=O)O)cc3C2)ccc1F`, for which the “Percent Effect” value was found to be -13.15%.

Turning to `O=C(c1ccsc1)N1C[C@H](N2CCOCC2)[C@@H]2OCCC[C@@H]21`, the “Percent Effect” value was 0.7214%.

As for `CC(=O)c1ccc(N2CCC3(CCC(=O)N(CCCO)C3)CC2)nc1`, the “Percent Effect” value was -7.997%.

For `Cc1nc([C@H]2C[C@@H]3CCN(C(=O)c4ccnnc4)C[C@H]3O2)sc1C`, the “Percent Effect” value turned out to be -5.019%.

For `O=C1CCc2cc(S(=O)(=O)NC(=O)c3ccc4c(c3)OCO4)ccc2N1`, the “Percent Effect” value was found to be -58.45%.

With `Cc1cnc(C(=O)N2CCCCC2c2ccc(CN(C)C)cc2)cn1` (stereo not given), the “Percent Effect” value came out at 6.216%.

Take `CCc1nc(C2CCCN2c2ncc(C(F)(F)F)cc2Cl)no1` (stereo not given): the “Percent Effect” value came to 16.09%.

In the case of `CN(C)C(=O)N1CCn2nc(CNC(=O)CCC(F)(F)F)cc2C1`, the “Percent Effect” value is reported as -4.672%.

Turning to `COC(=O)c1ccc2ccn(CC3COCCO3)c(=O)c2c1` (stereo not given), the “Percent Effect” value was determined as -29.12%.

For the molecule `Cc1nc(C)c(C(=O)N2Cc3ccccc3OCC2CN(C)C)o1.Cl.Cl` (stereo not given), the “Percent Effect” value amounted to 85.27%.

As for `CC(NC(=O)N(C)Cc1ccsc1)c1ccc2c(c1)NC(=O)CO2` (stereo not given), the “Percent Effect” value is reported as -9.283%.

As to `COCCCC1CCCCN1Cc1cnn(C)c1C1CC1` (stereo not given), the “Percent Effect” value is 18.85%.

For the molecule `OCC1CN(Cc2nc(C(F)(F)F)cs2)c2ccccc2O1` (stereo not given), the “Percent Effect” value stood at 3.254%.

`CSCc1cccc(S(=O)(=O)N2CCC(C)CC2)c1`: the “Percent Effect” value was -3.451%.

Regarding `Cc1ccc(C)c2c(=O)cc(CN3CC[C@@H](N)[C@H](O)C3)[nH]c12`, the “Percent Effect” value was -6.693%.

As to `CCn1nc(C)c(CNC(=O)c2cn(CCC3CCCCN3)nn2)c1C` (stereo not given), the “Percent Effect” value was -6.64%.
